# IL1B cytotox – HUVEC cytotoxicity counter-screen, IL-1B stimulated | HUVEC cell count loss, Hoechst imaging | cell count reduction, % at 2 µM | actives 0.41% (n = 94,000);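 active = cell count reduction more than 3 SD above the screen-wide mean, cut at about 70% in these data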;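 note: normalized per plate to untreated control cells as the no-loss baseline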
# NFkB transloc inh – blocks IL-1B driven NFkB nuclear translocation in HUVEC cells | HUVEC IL-1B NFkB p65 nuclear translocation imaging | inhibition, % at 2 µM | actives 0.43% (n = 94,000) | AID 796;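 active = inhibition above about 30% together with a positive call from visual inspection of the well image, limit read from the data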;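 note: nuclear over cytoplasmic p65 intensity ratio measured by imaging; 0% = IL-1B stimulated DMSO wells and 100% = unstimulated DMSO wells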
# NFkB transloc pot – enhances IL-1B driven NFkB nuclear translocation | HUVEC IL-1B NFkB p65 nuclear translocation imaging | activation, % at 2 µM | actives 0.3% (n = 94,000) | AID 819;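 active = activation above 40%, about the mean plus 3 SD, also judged a hit on visual image review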;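 note: percent activation is computed from the nuclear over cytoplasmic p65 intensity ratio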
# HUVEC tox TNFa – toxic to HUVEC cells under TNF alpha stimulation. HUVEC TNFalpha-stimulated, Hoechst cell count, imaging. cell count reduction, % at 2 µM. actives 0.17% (n = 93,000);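 active = cell count reduction exceeding the screen mean by over 5 SD, scaled to untreated wells per plate, cut at about 78% in these data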;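 note: cells counted after 24 h of TNF alpha exposure following the 1 h pretreatment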
# VCAM1 TNFa inh – reduces TNF alpha induced VCAM1 expression in HUVEC; inhibition, % at 2 µM; actives 0.48% (n = 95,000); AID 802; HUVEC TNFa-induced VCAM-1 immunofluorescence, high-content imaging;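 active = inhibition above the batch mean plus 3 SD, with images confirmed as a hit by eye, cut at about 37% in these data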;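 note: 0% = TNF-stimulated DMSO wells and 100% = unstimulated control wells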
# E-sel TNF inh – blocks E-selectin expression induced by TNF alpha; HUVEC TNFa-induced E-selectin immunofluorescence, high content; inhibition, % at 2 µM; actives 0.71% (n = 120,000); AID 1246;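 active = inhibition above the batch mean plus 3 SD, and confirmed as a hit on visual image review, cut at about 43% in these data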;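 note: 0% = TNF-stimulated DMSO wells and 100% = unstimulated control wells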
# * = called active by the depositor; / = no result given. Sampled rows, rich in hits. Any-hit rate of the full collection: about 1.8%.
SMILES,IL1B cytotox,NFkB transloc inh,NFkB transloc pot,HUVEC tox TNFa,VCAM1 TNFa inh,E-sel TNF inh
CCOC(=O)N1CCC(N2CCN(S(=O)(=O)c3ccc(Cl)cc3)CC2)CC1,-3,10,-10,-1,6,15
COc1ccc(/C=N/n2cc(-c3ccc(OC)cc3)nc2N)cc1,-25,4,-4,-14,20,-21
COc1ccc(C(=O)c2ccc(N(C)C)cc2)c2ccccc12,6,10,-10,54,60*,-4
COc1ccc(NC(=O)CC23CC4CC(CC(C4)C2)C3)cn1,/,/,/,/,/,24
CCN1CCN(Cc2c(C)[nH]c3ccc(C(=O)OC)cc3c2=O)CC1,-23,4,-4,-26,96*,-15
CC(=O)c1ccc(NC(=S)N2CC(C)CC(C)C2)cc1 (centres undefined),/,/,/,/,/,77*
CCC(Sc1ccc2nnc(-c3ccc(F)cc3)n2n1)C(=O)OC (centres undefined),82*,3,-3,-12,6,-32
O=C(O)CCCCCCC1C(=O)NC(=O)N1CCC(O)C1CCCCC1 (centres undefined),/,/,/,/,/,-52
Cc1ccc(N2CC(C(=O)Nc3ccc4c(c3)OCO4)CC2=O)cc1 (centres undefined),-7,8,-8,89*,8,17
Cc1ccc(C(=O)OCn2ncc(Cl)c(Cl)c2=O)cc1,20,79*,-79,5,36*,100*
O=C(Nc1nnc(-c2ccco2)s1)C1CC1,48,-7,7,-7,3,95*
CCOC(=O)Cc1csc(NC(=O)COc2ccc(OC)cc2)n1,-2,4,-4,5,-9,91*
CCc1ccc(NC(=O)CCn2c(=O)oc3ccccc32)cc1,-2,-8,8,100*,/,/
C=CCNCC(=O)NN=C(c1ccccc1)c1ccccc1,-12,-16,16,-27,3,14
COc1cc(OC)cc(-c2cc3nc(C)cc(N4CCN(C(=O)c5ccco5)CC4)n3n2)c1,2,-42,43*,-19,1,-30
N=c1sccn1CC(=O)NCCc1ccc(Cl)cc1,-7,-12,12,0,-11,81*
CCOc1cc(C)c(C(C)C)cc1S(=O)(=O)NCc1ccccn1,85*,100*,-100,6,0,-4
Cn1c(CCc2nc3ccccc3[nH]2)nnc1SCC#N,/,/,/,/,/,13
Cc1nnc(SCc2cn3ccsc3n2)n(N)c1=O,-1,-11,11,82*,62*,-14
N#Cc1c(N)sc2c1CCN(CCc1ccccc1)C2,-22,-12,12,-32,-4,-14
CCc1c(C)c2nncn2[nH]c1=O,-3,-32,32,10,-5,21
O=C(Nc1ccc2c(c1)OCO2)c1c(F)cccc1F,6,-23,23,1,12,-16
COc1ccc(OC(C)C(=O)NCc2cccnc2)cc1 (centres undefined),93*,13,-13,-4,12,-20
COc1ccc(S(=O)(=O)N(C)CC(=O)NC2CCCCC2)cc1Cl,14,-1,1,-4,-11,-4
c1ccc2c(CCNc3ncnc4nc[nH]c34)cccc2c1,-33,3,-3,/,-15,3
SMILES,IL1B cytotox,NFkB transloc inh,NFkB transloc pot,HUVEC tox TNFa,VCAM1 TNFa inh,E-sel TNF inh
CCN(c1ccc(C)c(C)c1)S(=O)(=O)c1ccc2c(c1)CCN2C(=O)CCC(=O)O,-12,-54,54*,-26,21,19
CCCC(c1nnnn1CCc1ccccc1)N1CCC(C(N)=O)CC1 (centres undefined),-22,-25,25,-35,-2,8
Cc1cc(S(=O)(=O)Nc2cccc(O)c2)c(C)s1,2,-16,16,-19,0,20
CCOC(=O)c1ccc(OCc2c(C)noc2C)cc1,-1,-21,21,-11,8,4
O=C(NNS(=O)(=O)c1ccccc1C(F)(F)F)c1cccc(S(=O)(=O)Nc2ccccc2Cl)c1,/,/,/,/,/,6
C=CCn1c(SCC(=O)Nc2ccc(C(=O)OCC)cc2)nnc1-c1sc(N)nc1C,1,5,-5,-8,92*,-17
CC(C)C(=O)N(c1ccc(F)cc1)C1C=CS(=O)(=O)C1 (centres undefined),0,-2,2,-18,-10,82*
CCc1ccc(/C([O-])=C(/C(=S)NCCN2CCOCC2)[n+]2ccccc2)cc1,/,/,/,/,/,-30
CCOC(=O)C(CC)n1nc(C)n2c(cc3sccc32)c1=O (centres undefined),/,/,/,/,/,46*
CCCOc1ccc(/C(O)=C2/C(=O)C(=O)N(CCOC)C2c2cccnc2)cc1 (centres undefined),-4,-3,3,80*,87*,-11
Cc1csc(SCc2nnc(-c3ccccc3Br)o2)n1,-6,7,-7,-37,13,/
Oc1ccc(-n2cnnn2)cc1,89*,2,-2,-6,5,-8
O=C(O)CCCC(=O)Nc1cccc(C(F)(F)F)c1,/,/,/,/,/,-25
O=C(N/N=C/c1ccc(OCC(=O)N2CCCCC2)cc1)c1ccccc1,8,21,-21,-1,12,-6
O=c1cc(O)c2ccccc2[nH]1,/,/,/,/,/,-7
Cc1ccccc1N=C1NN=C(c2ccccc2F)CS1,/,/,/,/,/,6
C#CCNc1nc(CC)nc2c1nnn2Cc1ccccc1F,6,-9,9,/,/,4
Cc1ccc(NC(=O)CCn2c(=O)oc3ccccc32)cc1,13,5,-5,-30,9,/
COc1ccc(S(=O)(=O)N(CC(=O)NC2CC2)c2ccc(C)cc2)cc1OC,-18,2,-2,2,6,-14
C=CCNS(=O)(=O)c1ccc(OCC(=O)OC)cc1,-11,-8,8,-17,10,-13
CN1CC=C2C(C#N)=C(N)C(C#N)(C#N)C(c3ccsc3)C2C1 (centres undefined),2,-10,10,-7,10,3
CCN(CC)C(=O)COc1cc(C)cc2oc(=O)cc(-c3ccccc3)c12,5,33*,-33,12,19,12
O=C(NCC1CCCO1)c1ccc(C(=O)NCC2CCCO2)cc1 (centres undefined),-17,-15,15,/,/,-1
CCC(=O)Nc1nc(-c2ccccc2)ns1,-13,-24,24,/,58*,12
CCOC(=O)C1=C(Cc2ccc(F)cc2)C(=O)c2ccccc2C1=O,1,-59,59*,7,15,5
O=C(O)c1ccc(COc2ccc3ccccc3c2/C=C2/NC(=O)N(c3ccccc3)C2=O)cc1,-59,-6,6,-2,19,23
CC1(C)CC(=O)C2=C(C1)NCN(Cc1ccc3c(c1)OCO3)C2,2,0,0,-9,7,49*

# Screening results from PubChem.
